Source: PubChem (National Center for Advancing Translational Sciences (NCATS))
Sampled rows, rich in hits. Any-hit rate of the full collection: about 19%.
HT1080 IDH1KD tx = toxicity to HT-1080 IDH1 knockdown cells (counter line) | HT-1080 IDH1 knockdown viability, ATP luminescence, 48 h | actives 2% (n = 360,000) | AID 686971 | Potency, µM (series often up to 46.1 µM), hits mostly cytotoxic
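In this qHTS, HT-1080 cells depleted of IDH1 are exposed for 48 h at 37 °C to compound titrations. Toxicity is scored from CellTiter-Glo luminescence, with DMSO as full viability and medium alone as none.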
KB-3-1 cytotox = kills parental KB-3-1 adenocarcinoma cells | KB-3-1 viability, CellTiter-Glo ATP luminescence, 72 h | actives 1.4% (n = 400,000) | Potency, µM (highest dose often 46.1 µM), actives largely listed as cytotoxic; note: nearly all actives have a fitted effect of over 60% in size
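Parental KB-3-1 viability, qHTS format: 72 h compound exposure, 37 °C; CellTiter-Glo; media-only wells and DMSO plates as controls; concentration-effect fits on corrected data.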
TDP1 cell CPT = DT40-hTDP1 cell growth loss with CPT | Potency, µM (titrated, usually from 46.2 µM), usual class: inhibitors | chicken DT40 Tdp1-/-;hTDP1 cells + 20 nM CPT, ATP luminescence, 48 h | AID 686979 | actives 12% (n = 420,000); note: nearly all actives have a fitted effect of over 55% in size
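Chicken DT40 Tdp1-/- cells complemented with human TDP1, 400 cells/well, exposed to compounds plus 20 nM camptothecin for at least 48 h at 37 C; viability read as ATP content by CellTiter-Glo luminescence.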
KB-V1 MDR tox = KB-V1 MDR subline cytotoxicity. AID 1347076. actives 3.4% (n = 400,000). KB-V1 MDR cells viability, CellTiter-Glo, 72 h. Potency, µM (titrated, usually from 46.1 µM), most hits filed as cytotoxic; note: nearly all actives have a fitted effect of over 60% in size
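Cytotoxicity via CellTiter-Glo luminescence after 72 h compound exposure at 37 degrees C. Cells: drug-selected KB-V1 line, DMEM phenol-red free plus 10% FBS. Compounds tested at multiple concentrations; normalized data fitted to concentration-effect curves.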
TDP1 cell noCPT = qHTS for Inhibitors of human tyrosyl-DNA phosphodiesterase 1 (TDP1): qHTS in cells in absence of CPT; actives 15% (n = 420,000); Potency, µM (doses to about 46.2 µM), hits mostly inhibitors; DT40 Tdp1-/- hTDP1 cells, no CPT, ATP luminescence, 48 h; AID 686978, 2013; note: nearly all actives have a fitted effect of over 55% in size
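Camptothecin absent (DMSO only). Human TDP1-complemented DT40 knockout cells, 400 cells/well, 37 °C for minimum 48 hr; ATP measured via CellTiter-Glo, 30 min dark incubation, luminescence.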
HT1080NT lethal = kills 2HG-producing HT-1080-NT fibrosarcoma cells; HT-1080-NT fibrosarcoma viability, CellTiter-Glo ATP luminescence, 48 h; Potency, µM (series often up to 46.1 µM), actives largely listed as cytotoxic; actives 1.6% (n = 360,000);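 note: NT is the 2HG producing partner of a matched IDH1 knockdown line; nearly all actives have a fitted effect of over 55% in size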
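Viability of the 2HG-overproducing fibrosarcoma line after 48 hours of compound exposure at 37 degrees C was determined by luminescence with CellTiter-Glo, and concentration-effect curves were then fitted and categorized.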
Of the large screens only hits and unclear results are named; the others gave an inactive call. Calls come from the whole dose curve; as a rule, active = well fitted curve in the direction sought with a large enough effect; inconclusive = small, poorly fitted or top-dose-only effect, or another doubt; inactive = no such curve, though single readings can be large; an effect the other way counts as inactive or inconclusive.

COc1ccc(N(C)S(=O)(=O)c2cccc(C(=O)Nc3ccc(-n4cnnn4)cc3)c2)cc1	TDP1 cell CPT 18µM, KB-V1 MDR tox inconclusive, TDP1 cell noCPT 18µM
COc1ccc(/C=C2/C(=O)ON=C2C)cc1Br	TDP1 cell CPT inconclusive, TDP1 cell noCPT inconclusive
Cc1c2cnccc2c(C)c2c1oc1ccccc12	KB-3-1 cytotox inconclusive, TDP1 cell CPT inconclusive, KB-V1 MDR tox 12µM, TDP1 cell noCPT 23µM
Cc1nn(C(=O)c2cccc([N+](=O)[O-])c2)c(C)c1Sc1ccccc1	none
Cn1c(=O)c(/C=C/c2ccccc2)nc2ccccc21	KB-3-1 cytotox inconclusive, TDP1 cell CPT inconclusive, KB-V1 MDR tox 14.6µM, TDP1 cell noCPT 16.4µM
CC(C)(C)c1ccc(S(=O)(=O)N2CCNC(=O)C2)cc1	none
Nc1sccc1C(=O)N1CCN(c2ccccc2)CC1	TDP1 cell CPT 18µM, TDP1 cell noCPT 16µM
O=C(Nc1ccc(N2CCOCC2)nc1)c1ccccc1Cl	none
CCN(CC)S(=O)(=O)c1ccc2c(c1)c(=O)c(C(=O)N1CCN(c3cc(Cl)ccc3C)CC1)cn2C	TDP1 cell CPT 16µM, TDP1 cell noCPT inconclusive (no result: HT1080 IDH1KD tx, HT1080NT lethal)
Cc1ccc2[nH]c(=O)c3cc(C(=O)N(CCCOC(C)C)Cc4ccco4)sc3c2c1	HT1080 IDH1KD tx inconclusive, TDP1 cell CPT 23µM, TDP1 cell noCPT 12µM
CC(=O)Nc1ccc(S(=O)(=O)N[C@@H](C)C(=O)NC2CCCc3ccccc32)cc1 (stereo partly drawn)	none
CC(=O)Nc1ccc(-c2ccnc3c2CC(C(=O)Nc2cccc(Oc4ccccc4)c2)O3)cc1 (stereo not drawn)	HT1080 IDH1KD tx 15µM, KB-3-1 cytotox inconclusive, TDP1 cell CPT inconclusive, KB-V1 MDR tox inconclusive, TDP1 cell noCPT 21µM, HT1080NT lethal inconclusive
CS(=O)(=O)N(Cc1ccccc1Cl)c1ccc(C(=O)N2CCCC2)cc1	none
CCN1CCc2c(sc(NC(=O)c3ccc(S(=O)(=O)N(CC)c4ccccc4)cc3)c2C(N)=O)C1	HT1080 IDH1KD tx 5.8µM, KB-3-1 cytotox inconclusive, TDP1 cell CPT inconclusive, KB-V1 MDR tox inconclusive, TDP1 cell noCPT 14.6µM, HT1080NT lethal 18.4µM
Cc1ccc(-n2nnc(-c3nc(-c4cccs4)no3)c2N)c(C)c1	none (no result: HT1080 IDH1KD tx, KB-3-1 cytotox, KB-V1 MDR tox, HT1080NT lethal)
CCCCn1nnnc1C(c1ccccc1)N1CCN(c2ccc(C(F)(F)F)cc2[N+](=O)[O-])CC1 (stereo not drawn)	TDP1 cell CPT inconclusive, KB-V1 MDR tox inconclusive, TDP1 cell noCPT 18µM
CC(C)(C)N(Cc1ccccc1)C(=O)COC(=O)c1ccc(N2CCCC2=O)cc1	TDP1 cell CPT inconclusive, TDP1 cell noCPT 16µM
Cc1cccc(C)c1Nc1nnc(SCC(=O)Nc2ncc(C(F)(F)F)cc2Cl)s1	TDP1 cell CPT 2.1µM, KB-V1 MDR tox inconclusive, HT1080NT lethal inconclusive
COc1ccc(S(=O)(=O)N(CC(=O)NC(C)c2ccccc2)c2ccc(C)cc2)cc1OC (stereo not drawn)	TDP1 cell CPT inconclusive, KB-V1 MDR tox inconclusive, TDP1 cell noCPT 5.8µM (no result: HT1080 IDH1KD tx, HT1080NT lethal)
Cc1ccc(Nc2nc(N3CCOCC3)nc(N3CCOCC3)n2)cc1	TDP1 cell CPT 18µM, KB-V1 MDR tox inconclusive, TDP1 cell noCPT 18µM
Cn1c(=O)c2c(-c3ccccc3)n3c(c2n(C)c1=O)C(c1ccc([N+](=O)[O-])cc1)Nc1ccccc1-3 (stereo not drawn)	KB-3-1 cytotox inconclusive, TDP1 cell CPT 16.4µM, KB-V1 MDR tox inconclusive, TDP1 cell noCPT 14.6µM (no result: HT1080 IDH1KD tx, HT1080NT lethal)
COc1ccccc1CNC(=O)Nc1nnc([C@H]2C[C@H](O)[C@@H](CO)O2)s1	none
CCOc1ccc(S(=O)(=O)N2CCN(C(=O)c3ccco3)CC2)cc1	none
Cc1ccc(-c2ocnc2C(=O)N2CCOCC2)cc1	none
